Source: PubChem BioAssay
Sampled rows, rich in hits. Any-hit rate of the full collection: about 7.3%.
HCMV antiviral: blocks human cytomegalovirus replication. HFF cells, HCMV-luciferase reporter, 72 h; active compounds read low. activity change, negative = inhibition, % at 57.5 µM. hit rate 4.5% among 410,000; in the data active = activity change below about -60%; inconclusive = no clear call, values can overlap the other calls; inactive = above about -39%
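Steps: HFFs plated, 16 h 37C; compounds added; HCMV-luciferase added to MOI 1 PFU/cell; 72 h 37C; OneGlo reagent, 5 min room temperature; luminescence read, normalized to controls.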
Vaccinia Venus: vaccinia inhibition (Venus reporter); Potency, µM (doses to about 36.5 µM), for the others: at the top dose activity change, negative = inhibition, actives largely listed as inhibitors; Vaccinia virus Venus reporter expression, fluorescence; hit rate 0.46% among 330,000; AID 720580; calls by dose curve; tested in A549 cells; also: potency is read from the fitted curve at half-maximal effect; nearly all actives have a fitted effect of over 30% in size
Vaccinia mCherry: inhibitors of vaccinia virus infection (mCherry reporter signal); AID 720579; Vaccinia virus mCherry reporter infection, fluorescence; Potency, µM (highest dose often 36.5 µM), for the others: at the top dose activity change, negative = inhibition, most hits filed as inhibitors; hit rate 0.63% among 310,000; calls by dose curve; tested in A549 cells; also: potency is read from the fitted curve at half-maximal effect; nearly all actives have a fitted effect of over 35% in size
FMDV antiviral: foot and mouth disease virus antiviral activity | FMDV antiviral cell-based qHTS | Potency, µM (titrated, usually from 57.9 µM), inactives show at the top dose activity change, negative = inhibition, actives largely listed as inhibitors | hit rate 1.2% among 410,000 | AID 1159524; calls by dose curve; tested in HEK293T cells; also: read-out not given here; potency is read from the fitted curve at half-maximal effect; nearly all actives have a fitted effect of over 45% in size
HCV inhibitor: inhibitors of hepatitis C virus infection; Huh7.5.1 HCVcc-Cre infection, luciferase reporter, 44 h; Potency, µM (top dose mostly 41.8 µM), without a hit: at the highest dose activity change, negative = inhibition, actives largely listed as inhibitors; hit rate 3.4% among 340,000; AID 651820; active = well fitted inhibition curve with a large enough effect; inconclusive = small, poorly fitted or top-dose-only effect, or another doubt; inactive = no such curve, though single readings can be large or run the other way; also: potency is read from the fitted curve at half-maximal effect
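Infectious HCVcc-Cre (~0.5 moi) was added to cells just after compound, with cells seeded 4 h earlier at 1,000 per well. Luciferase activity after 44 h culture reported infection; substrate was incubated 15 min at room temperature before reading.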
* hit, by the source's call; i = inactive; ? = inconclusive; / = no result shown; [ ] = another dose, or the depositor's remark. % is scaled to controls: 0 for no effect and ±100 for the full control effect.

SMILES	HCMV antiviral	Vaccinia Venus	Vaccinia mCherry	FMDV antiviral	HCV inhibitor
Cc1ccc(S(=O)(=O)N2CCN(c3ncnc4sccc34)CC2)cc1C	-72*	?	?	11µM*	11µM*
Cc1cccnc1C(NC(=O)C1CCN(CCCOc2ccccc2)CC1)c1ccc(F)cc1 (centres undefined)	41	-22%	14%	-21%	/
CN1CCCC2(CCN(C(=O)c3cccn3C)CC2)C1	/	/	/	8%	/
Nc1c(Cl)ncnc1N/N=C/c1ccccn1	-99*	?	2.2µM*	-10%	?
CN1C(=O)/C(=C\c2ccc(Br)s2)C(=O)NC1=S	-1	18%	i	32µM*	?
O=c1[nH]c(=O)n(-c2cccc3ccccc23)c(O)c1C=NCc1ccc2c(c1)OCO2	-108*	/	/	?	7%
O=C(NC(=S)Nc1ccccc1N1CCCC1)c1ccco1	-13	-1%	-13%	-9%	-10%
Cc1nnc(SCc2ccc([N+](=O)[O-])cc2)[nH]c1=O	?	0%	2%	21%	9%
COc1cc2c(cc1OC)C(c1ccc(-c3ccc(Cl)c(Cl)c3)o1)=NCC2	-13	?	-22%	18µM*	13µM*
COc1cc(/C=N/NC(=O)/C(=C/c2ccccc2)CCO)ccc1O	7	-11%	-13%	14%	38%
N#Cc1ccc(CN2CCN(C(=O)CNC(=O)Cc3cccc4ccccc34)CC2)cc1	-68*	-12%	?	?	?
COc1ccc(-c2cc(C(=O)O)c(C)o2)cc1OC	-17	/	/	13µM*	-20%
CCOc1ccc(CCNC(=O)c2ccc3c(=O)n4c(nc3c2)CCCCC4)cc1	-8	/	/	-29%	?
CCc1nc2ccc(C(=O)N3CCCC(C(N)=O)C3)cn2c1N(C)Cc1ccc(OC)cc1 (centres undefined)	-1	6%	17%	-2%	/
CC(OC(=O)c1cc(Br)ccc1O)C(=O)Nc1ccc(S(=O)(=O)N2CCCC2)cc1 (centres undefined)	-3	?	?	20µM*	?
COc1ccccc1/C=N/NC(=O)c1ccc(N(C)S(=O)(=O)c2ccccc2)cc1	-36	/	/	-13%	-16%
ON=C1C2CC=C(c3ccccc3)C1CCC2 (centres undefined)	7	-16%	-1%	-21%	15%
Cc1ccc(S(=O)(=O)NCCC(=O)NCCCSc2ccccc2)cc1	-75*	/	/	3%	?
COc1ccc(Nc2nc(-c3c(C)nc4ncccn34)cs2)cc1	-98*	?	?	?	11µM*
COc1ccc(-c2ccc3c(c2)S(=O)(=O)c2cccc(C(=O)NCCOc4ccccc4Cl)c2C3=O)cc1OC	-98*	7.9µM*	?	-13%	?
CCCCCc1c(CC)ncn1CCc1ccccc1OC	-110*	-20%	-17%	40µM*	/
CC(=O)c1ccc(Nc2nc3ccccc3nc2-n2nc(C)cc2C)cc1	-27	-29%	?	-15%	/
C=C(C)n1c(=O)n(Cc2ccccc2C)c2ccccc21	-14	/	/	-13%	-10%
O=C(c1ccccc1)c1nn(-c2ccccc2)c(=O)cc1C(F)(F)F	-67*	-27%	/	-27%	?
O=C(CN(c1ccc(Cl)cc1)S(=O)(=O)c1ccc(Cl)c([N+](=O)[O-])c1)NCCc1ccccc1	37	3%	-12%	6%	11µM*
SMILES	HCMV antiviral	Vaccinia Venus	Vaccinia mCherry	FMDV antiviral	HCV inhibitor
Cc1sc2ccccc2[n+]1CCCC[n+]1c(C)sc2ccccc21	/	?	2.8µM*	/	/
O=C(COC(=O)c1ccc2c(c1)S(=O)(=O)c1ccccc1C2=O)NC1CC1	4	-10%	i	-15%	-1%
Cc1ccc2oc(=O)c3cc(C(=O)N(Cc4ccccc4)C(C)C)sc3c2c1	-105*	2%	-12%	-29%	/
COc1ccc(S(=O)(=O)N2CCCCCC2)cc1N(C)S(=O)(=O)c1ccc(Cl)cc1	-60*	-27%	?	/	?
O=C(Nc1ccc(NC(=O)c2cccc([N+](=O)[O-])c2)cc1)c1cccc([N+](=O)[O-])c1	40	/	/	46%	-1%
O=C(Nc1ccc(N2CCCCC2)cc1)c1ccccn1	/	-4%	-17%	2.8µM*	-18%
CCCCCCCCCCOC(=O)Cn1c(COc2cccc(C)c2)[n+](C)c2ccccc21	-37	?	-4%	20µM*	?
Cc1ccc2nc(-c3ccncc3)c(NC3CCCC3)n2c1	-65*	/	/	-24%	?
COc1ccc(OC)c(-c2csc(NC(=O)CSCc3c(C)noc3C)n2)c1	-39	-12%	i	-19%	11µM*
CCSc1nnc(NC(=O)c2cccc(OCc3c(C)noc3C)c2)s1	-4	/	/	-16%	-22%
N#Cc1cc(N2CCCCC2)c([N+](=O)[O-])cc1C#N	-64*	/	/	0%	20%
C=CCNc1ccc2c(c1)OC[C@@H](CC(C)C)NS2(=O)=O	-23	/	/	/	/
COc1ccc(-n2ncc3c2CC(C)(C)CC3NC(=O)c2ccoc2C)cc1 (centres undefined)	-6	-8%	-14%	-7%	?
CC1CCC(NC(=O)CC(NC(N)=O)c2ccccc2Cl)CC1 (centres undefined)	-11	-3%	22%	17%	7%
COc1ccc(-c2cc(-c3ccccc3O)[nH]n2)cc1	76	-28%	/	?	-5%
Cc1ccc(-c2nc3cc(Cl)ccc3o2)cc1NC(=O)c1cc2ccccc2o1	95	-1%	-9%	55%	/
Cc1cc(N=Cc2c(O)n(-c3ccc4c(c3)OCO4)c(=O)c3ccccc23)ccn1	-92*	/	/	16%	-23%
O=C(N/N=C1\CC2CC=CC12)c1ccc(COc2ccccc2)cc1 (centres undefined)	9	/	/	16%	?
CCC1Cc2[nH][nH]c(=O)c2C(CC)O1 (centres undefined)	12	4%	27%	-20%	/
Cc1cc(Br)ccc1NC(=O)CCS(=O)(=O)c1cccc2nsnc12	-24	-7%	-2%	1%	/
COc1ccc(CN2C(=O)c3ccccc3C(/C=N/OCc3ccc(Cl)cc3)C2=O)cc1 (centres undefined)	-25	-9%	/	0%	-19%
COc1cc2c(cc1NCc1ccccn1)oc1ccccc12	70	-8%	-17%	71%	?
O=C(NCc1cccnc1)c1cccc(S(=O)(=O)Nc2cccc(Cl)c2)c1	-36	-11%	-1%	12%	-9%
Cc1cc(OC(C)C(=O)Nc2c(C(=O)c3ccc(F)cc3)oc3ccccc23)ccc1Cl (centres undefined)	-6	-9%	-7%	0%	/
CCOc1ccc(CCNC(=O)CCc2cn(Cc3ccc(F)cc3)c3ccccc23)cc1	8	-7%	-10%	-15%	/
COCCn1c(SCC(=O)Nc2nc(C)c(Cl)cc2Cl)nc2ccccc21	?	-8%	-14%	-2%	-22%
COCCSc1ccccc1C(=O)Nc1cc([N+](=O)[O-])ccc1OC	-12	-12%	-6%	-16%	7.9µM*
